In the supplement of paper PMC10681739:

Key:
ETS1 [1] = target: T1, ETS1 (UniProt P14921); experiment: ETS1 binding intensity (PBM fluorescence), ETS1 alone (arbitrary fluorescence units); higher = stronger binding; settings: ETS1 concentration 1 nM; RUNX1 concentration 0 nM
T1 sequence: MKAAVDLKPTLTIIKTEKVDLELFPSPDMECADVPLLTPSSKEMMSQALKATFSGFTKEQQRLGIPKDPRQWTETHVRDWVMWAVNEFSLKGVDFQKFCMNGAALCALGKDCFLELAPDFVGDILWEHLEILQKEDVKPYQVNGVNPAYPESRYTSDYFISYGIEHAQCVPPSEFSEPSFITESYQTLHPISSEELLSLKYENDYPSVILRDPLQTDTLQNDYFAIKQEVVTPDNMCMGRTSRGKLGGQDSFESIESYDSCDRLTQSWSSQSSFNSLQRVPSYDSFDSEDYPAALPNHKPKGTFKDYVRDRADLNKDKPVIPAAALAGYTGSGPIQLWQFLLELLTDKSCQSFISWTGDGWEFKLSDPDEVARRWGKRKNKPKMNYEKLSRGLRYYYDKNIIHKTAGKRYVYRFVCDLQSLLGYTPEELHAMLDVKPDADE

ETS1 [2] = target: T1, ETS1; experiment: ETS1 binding intensity (PBM fluorescence) in presence of RUNX1, normalised to ETS1-only experiment (arbitrary fluorescence units); higher = stronger binding; settings: ETS1 concentration 1 nM; RUNX1 concentration 25 nM

Row | Sequence | ETS1 binding intensity (ETS1 [1]) | ETS1 binding intensity (ETS1 [2])
1 | TCGCTTCCTGCTCCACTTCTCGGCGCCCACATCTCC | 514 | 523
2 | TGAGTCATTTCCTGGGTGGGGGCCACAAGACCAGGT | 540 | 553
3 | TTCTTGTTTCCTGTCAAGGGAGGCTCTGACCACCTC | 728 | 753
4 | CGTTATTTCCGGGGCTGGGTTAACGCAGCGGTTCCA | 631 | 692
5 | ATTGTAAATTTCCTTTAAACGTCCCCACCGCGCTCC | 463 | 480
6 | AAAGGGCAGACTTCCCTGCCCACATCTCTGCTCCTG | 462 | 359
7 | CAGGCCTGTGATTTCCTCTGAGTGGTTTTCTTGGCC | 465 | 401
8 | TGGCTACCCGGAAGGCGCGTTGGCTGCGGCTACGCA | 549 | 926
9 | CCGACCTTAACGACATCCTGCGGCTCAGCGTGGAGG | 489 | 437
10 | GAATCACCATTTCCTCACTCCCACACAACCATGTTG | 485 | 417
11 | AATATAGGAAGTGTCAGCTAGGGAACTCAACCACAA | 496 | 382
12 | TTGCTAGAGGAAGCGCTGCCCCGGCAGCCGCAGCCA | 524 | 596
13 | CATTCCCGAGAGACTTCCGCGCCGCAGTTTCCCTGC | 523 | 380
14 | CTGACAGCTTCCGCACAAAGCGCGGTCTATTTCTCC | 405 | 544
15 | GCGTTTCCCCCTTGGGGTTATAGCAACCACCTCCTC | 479 | 358
16 | GCTATCGAGCTTCCTGCAGCGGTGGCCACCCGAGCA | 482 | 418
17 | TCCCCTGTCTTCCGGAGGCTGCGGCGCAGCGGCGCA | 403 | 519
18 | ACAGGAAGTCAGCTGAGTACCGAGCAAGCCGCATGC | 1770 | 2090
19 | TAACGCGAGAACTTCCTGCGGGCCACGCCCTCTTTC | 571 | 462
20 | CGCCGGTCCCATATCCTTTCTGCGGGGTGAGCAGCA | 465 | 431
21 | CGACGTCACTTCCGCTGGTTCAAGCACCGCGAGACT | 1900 | 1500
22 | CTCAGCGGAAGAGCGGGCCTCTGGGCCGCAGTGACC | 478 | 430

Row | Sequence | ETS1 binding intensity (ETS1 [1]) | ETS1 binding intensity (ETS1 [2])
23 | CCCTCTGAGACAGGATTTGCTTCCCACACAAGGCTA | 495 | 629
24 | GGGAGGGCGGAAGGCGGCTCTGCGGCAGCAAGCCCC | 476 | 341
25 | GCTGTCCATTTCCGAGATGTTAATGCGGGATCTTGC | 408 | 628
26 | TTCTTAGCAGAGGAAGCTGTTTGCGGGGAAAAAGGG | 1120 | 2200
27 | GCAAAGATACATCCTTCTCCCCACAGACTAAGTTTC | 490 | 412
28 | TCAAGAGGGTGTGGAGGAAGTGGGTTACAAGCACTT | 1450 | 1940
29 | CGTTTGCCTATCTTCCTCCCCACAGAAGCACTCCAT | 453 | 399
30 | TAGTCCGCTACAGGAAGGTGGTCATCCTCGGATACC | 1110 | 1170
31 | AGAATTACCAGGAAGCCGAGCGCTGCGGGCTAGCGG | 518 | 631
32 | TCAGGAAGTGGTGTGACCAGCATGTGAACCGCGGCA | 681 | 1110
33 | CGAAGGAGGAAGCTGCACAGGGTGTCTGTGGCTGGC | 443 | 428
34 | CTAGGGAGAGGATGTGAGTTTGTCTGTGGGGGTGGT | 796 | 828
35 | GATTAAGAGGAAGTGTGTGTGATTATTACCGCTGGA | 1310 | 1540
36 | TCCAGCCGGACGCGATGCCTGGAGGCTGCGGGCGCC | 328 | 597
37 | CTTCCATCCAGGAAGCTTGTGGTGCAACAGCAGTGT | 840 | 1100
38 | CTTGCTTGAGTCACAGGAAACCACTCAGAGGCTAAC | 2600 | 2860
39 | CCAACACGGATACAAAAAATATCTCTCTACCACACT | 476 | 531
40 | GCGCGGCTCAGGAAGCGACGCGGTTCAGGGAGCGAA | 707 | 577
41 | GCAGGAAATGACGTCAGACCTCACTGCGGGTCTGAG | 853 | 1010
42 | GGCAGGCAGCAGAGGAAACCACCCCCACCCACTCCC | 1420 | 1640
43 | TCCAGGATGTGCTGAACCTCCAGAAACCACCGGCTT | 436 | 684
44 | GGCGGCCTCAACTTCCGCGGTGGGACTCCGGAGCAG | 503 | 445

Row | Sequence | ETS1 binding intensity (ETS1 [1]) | ETS1 binding intensity (ETS1 [2])
45 | AATGTAGGAAATTCCACTGCATAATTTGTGGTAGTG | 478 | 539
46 | CACTTGTCCTTCCTGGCCTGCGGCCGCCACCACTTC | 443 | 372
47 | TACCACTGAAAGGATGTGCGGGTAGAAATGAGCAAT | 830 | 938
48 | TCTCTTCTCCCCATCCGCCCGAGACCACAGCCACTC | 509 | 507
49 | GGGGCGCTGCGCAGGAAGCCGCAGTCCCTCTGCGGA | 930 | 1210
50 | TAGAAAAGGAAGCAGGGTAGGTGTGGTATCTGGGTC | 587 | 575
51 | AATTGTCAATGGCAGGAAGCCACCACATGAAGAGAT | 1290 | 1650
52 | ACACCGCTCAGGAAGACAAAGCCACACCTCACACCG | 457 | 356
53 | GTGCGGCGGGAAACGCGTTCCCCGGCAACCGCGCCC | 401 | 479
54 | CTCCCACGCTCCCCTTCCGGCCCCGCAGCGCTGTGA | 804 | 746
55 | GGCGGAACTTGTGCGTACGCTGGAAAACCGCTGGGG | 385 | 545
56 | GTCCCCCTTCCGGCTGCAGGTTGAGGTTTGGAACCT | 511 | 560
57 | CTTGTTATCCTTCCGGAGGCGGTAACTCATGAGAGA | 497 | 352
58 | CGGGGCATGCCGGACGCTGTGGTCCTGAAGGCCTGG | 536 | 423
59 | CCATTTCCTGATTCTAATGTTCATCAACCACTTTTG | 504 | 397
60 | TTCTCCACTTCCTTCTTTACCTCACCTACCACATAA | 568 | 544
61 | CTCAGAGGCACCAAGGGAAGTGGTTAAAACAGAAAG | 677 | 1790
62 | ATAGTCACCGTTCCGGCCCTCCTCCACCGCACTTCT | 445 | 578
63 | CCAGGATGTAGTTTGGCCACTATTGAGTGGTTTGTT | 448 | 502
64 | CCACTCCCAGCTCCATCCTGTGGGTAGAACTCAGTG | 477 | 452
65 | CCTGTCTGCTTCCGCCCGGCTTCGGCCCACAGTCAA | 511 | 441
66 | AGCACGCCGGGAAATGGAGTCTCAGGTGGTTTTTAA | 443 | 364

Row | Sequence | ETS1 binding intensity (ETS1 [1]) | ETS1 binding intensity (ETS1 [2])
67 | GTCTTCACATGTAGGGGAAGTGGGTTAGCGTAGGAG | 951 | 1260
68 | TGGCAGGATGCCGTTAAATATGTAACCACATGTCTC | 500 | 1250
69 | CCATGAGGAGGGAGGAAATAGTGGTACGAGGGCTGC | 1040 | 1040
70 | AAAAAATGGAGGAAGTTACCTCCAGTGGTTTTGTGA | 751 | 1310
71 | ACGGACAGAATTTCCTCCCCCGTCACCACAGCGACC | 686 | 728
72 | GAACACGGAAACACTGAGCTTTTACTTTGACCACAC | 572 | 440
73 | GCTACGGGTTCCCCGGATGGAGCCGCAGTCCGGCCG | 858 | 715
74 | TAGCAGGAAGCCGATTCGCCCTATATGCAACCACTT | 549 | 570
75 | GGTTGTGGAGTAGGATGTGGTGTCTAGCTTTCAGCA | 588 | 568
76 | GACCTGACAACATCCTGGCGCAGTGGGTTGGCCCTG | 496 | 420
77 | CCCCGTTACGCCCATCCGGCTCCCGCATAGGGCGTC | 442 | 402
78 | ACGCCGCGCATCCGCGCTTTACGGCGGCCGCAAAAT | 405 | 563
79 | AGAGGAAGTAAATTCTAACAGTGGAAACCACAGATT | 647 | 2290
80 | CATGAGAAACATCCTGCCCAACCACCTGACTACAAG | 492 | 511
81 | GCTGCGCAGAGGAAACCAGGCTTGTTGGTTTTCATG | 432 | 457
82 | CTAGTTTCCTGTGGCTGCTATGACAAATGACCACAG | 403 | 474
83 | GTCGTCAGCGTCTTCCTGTCAGCGGTCGGCAGAGCC | 706 | 562
84 | CAAGAATGAGAAAGGAAGCTGGCGGTTGGGCAGGTG | 890 | 1260
85 | CAGTGGCTTCCTCCCCACCTCCTACCACATTCAATG | 517 | 467
86 | GAACCCCAAGTTCCGGCTGGCACTGCGGCGGAGCCT | 452 | 299
87 | CCACTCCAGGAAACTCCTCCAGGTGAGCCCACAACT | 500 | 474
88 | ACTTACTTCCCGACGTCACAGCCTCCGACACCACAG | 471 | 423

Row | Sequence | ETS1 binding intensity (ETS1 [1]) | ETS1 binding intensity (ETS1 [2])
89 | CCCGGTGCACCGGATCCGACCACACCCTGGGTGGGC | 525 | 400
90 | CCACTAGCAGGAAAACGGGCCGAGGGACCGCAAGCA | 395 | 688
91 | TGAGGAAGTGTAAGTCACAATAAGAAGCCACATATA | 564 | 519
92 | GTGCGGAAGCGCGCCAAGGCACGTGACCGCTTCTGT | 381 | 475
93 | CCGCCCACTTCCGTGTGGCCGCCGATTGGTTTTGCC | 491 | 516
94 | CGGCGCTCGCGGAAGTGCCGCGGTGCCTGCTCTGCA | 796 | 759
95 | CAGAGGCCCGGCCTCTTCCGCCACAACTCCGGCCCG | 492 | 356
96 | CGAGCTATTTACTTCCTGCGGGTGCACAGGCTGTGA | 654 | 475
97 | GAGCACATTTCCTTTTGCTTCCAGATACCACAGTGA | 445 | 412
98 | TTTTCCCACTTCCTAGGTTGTGGTGGGGATTACACA | 475 | 571
99 | CCGAAGAGGAAGCTCCACAGGACCTCCGCGGTCAGC | 397 | 1000
100 | TGGGGGCGGAAGCCTAAACCCCTCCCGCAGCCAGTC | 625 | 627
101 | GTGTTGGGTGGCTTCCTGCGGCGTTTCCACTCTCGC | 605 | 504
102 | GCTTTTCCGCTCCCAGAGTGCCCCGCCCACAGTTCA | 477 | 426
103 | TGTGAGAAGCCGGATCCTGTGGTGACCCAGTGGCCT | 409 | 479
104 | TAACTTGAACTTCCTTTTGACCACCTGTACGGTATA | 497 | 462
105 | GGCCGGGGACGGAAGGCGGGCCCGCAGCAGATCCTG | 475 | 362
106 | AATAAACAGGAAGGTCTCTTGGAGCTGTGGTCTTGG | 677 | 1110
